Screening results deposited in PubChem BioAssay by several laboratories.
Hits are enriched below; roughly 4% of the tested compounds scored in any of these assays.
Mtb FBA inh: inhibits M. tuberculosis FBA enzyme. purified M. tuberculosis FBA, fluorescence read-out. inhibition, % at 1 µM. 360,000 compounds, 2.3% hits. AID 588726; in the data active = inhibition above about 27%
Target sequence (P9WQA3 whole entry, looked up): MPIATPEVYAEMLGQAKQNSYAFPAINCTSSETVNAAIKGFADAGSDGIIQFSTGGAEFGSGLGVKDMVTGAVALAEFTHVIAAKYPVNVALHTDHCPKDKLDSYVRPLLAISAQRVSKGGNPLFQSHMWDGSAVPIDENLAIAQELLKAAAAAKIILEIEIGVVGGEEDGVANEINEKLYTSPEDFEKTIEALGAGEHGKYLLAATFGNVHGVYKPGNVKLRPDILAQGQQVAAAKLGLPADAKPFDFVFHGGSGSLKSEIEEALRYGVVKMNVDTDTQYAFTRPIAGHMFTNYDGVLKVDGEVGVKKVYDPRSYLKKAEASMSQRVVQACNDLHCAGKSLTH
GDH-TPI counter: counter-screen for M. tuberculosis FBA inhibitors: GDH-TPI coupled enzymes; inhibition, % at 4.8 µM; GDH-TPI coupled enzyme counterscreen, NADH absorbance; 360,000 compounds, 1.2% hits; AID 588335
Mtb bLac sens: beta-lactam sensitization of Mtb H37Rv. M. tuberculosis H37Rv growth with meropenem, percent inhibition. inhibition, % at 25 µM. 330,000 compounds, 0.27% hits; call rule not given here;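 note: growth measured after seven days incubation then overnight dye step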
MazEF act: activators of E. coli MazEF toxin-antitoxin RNase; P0AE70; FAM/BHQ RNA-DNA oligo cleavage fluorescence, 5 h; activation, % at 20 µM; 350,000 compounds, 0.32% hits; in the data active = activation above about 50%
CCHF vOTU inh: blocks the CCHF virus ovarian tumor domain protease; CCHFV vOTU protease, Pep-AMC fluorescence; inhibition, % at 11.5 µM; 370,000 compounds, 0.55% hits; AID 651958
Hits are given with their value; . = inactive; / = not tested or not shown; + = active, no number. Cut-off read from the data, not from the text of the source, unless noted: active = inhibition above about 30%; inactive = the rest.

SMILES	Mtb FBA inh	GDH-TPI counter	Mtb bLac sens	MazEF act	CCHF vOTU inh
Cc1ccc2nc(C)cc(Nc3ccc4c(c3)OCCO4)c2c1	.	32.8	.	.	.
CCCCn1c(=O)[nH]c(=O)c2c1nc(-c1ccc(OC(F)F)c(OC)c1)n2C	.	.	.	71.4	.
CC(=O)Oc1c(-c2ccco2)oc2ccccc2c1=O	.	44	.	.	.
CCCCn1c(=O)cc(C)n(-c2ccccc2)c1=O	.	.	.	.	.
C[C@@H]1CN([C@@H](C)CO)C(=O)c2cc(NS(C)(=O)=O)ccc2O[C@@H]1CN(C)Cc1ccc(C(F)(F)F)cc1	.	.	/	.	.
COc1cc(C2C=C(c3cccs3)Nc3ncnn32)cc(OC)c1OC (centres undefined)	.	41.5	/	.	/
O=C(O)c1cccc(-c2ccc(/C=N/NC(=O)c3cccnc3)o2)c1	.	57.5	.	.	.
O=C1NCCCC2c3c(cc(Br)c(O)c3Br)OC12N1CCOCC1 (centres undefined)	.	.	.	.	.
Cc1cccc(-c2cccc3c4c([nH]c23)[C@@H]2C[C@H](N(C)C(=S)Nc3ccc(C#N)cc3)[C@H]([C@H](C)O)CN2CC4)c1	/	/	/	/	.
Cn1nc(C(=O)Nc2nc3ccc(S(C)(=O)=O)cc3s2)ccc1=O	.	61	.	.	.
O=C(O)c1ccc(/C=N/Nc2ccc(C(F)(F)F)cn2)cc1	.	38	/	.	.
COc1ccc(-c2nnc(-c3cc4c(ccc5ccccc54)oc3=O)o2)cc1	.	.	.	.	.
COc1ccc(C(=O)C2CCCN(Cc3cccc(C)n3)C2)c(OC)c1 (centres undefined)	.	.	.	.	.
CCc1ccc(/C=C2\CN(CC)Cc3c2nc2ccccc2c3C(=O)O)cc1	.	43.6	.	.	.
COc1ccccc1-c1cnc(C(O)c2cccc(C)c2C)[nH]1 (centres undefined)	.	.	/	/	.
Cc1csc(NC(=O)/C=C/c2ccc3c(c2)OCO3)n1	.	35	.	.	.
CCOC(=O)c1sc2nc(C)nc(Nc3ccccc3)c2c1C	.	.	.	.	.
Cc1cc(=O)oc2c3c(cc(OCC(=O)NCCC(=O)O)c12)OC(C)(C)CC3	+	.	.	.	.
Nc1ccc(C(=O)N/N=C\C=C\c2cccc([N+](=O)[O-])c2)cc1	.	43	.	.	.
CCOc1cccc(C=NNC(=O)C(=O)Nc2cccc(C(F)(F)F)c2)c1O	/	/	/	/	.
CS(=O)(=O)N(CC(=O)NC1CCCCCC1)Cc1ccc(Cl)cc1	.	.	.	.	.
Cc1ccccc1/C=N/Nc1ncnc2nc[nH]c12	.	.	.	.	.
O=C(NCc1ccco1)c1cnc2ccccn2c1=O	.	.	.	.	.
CCOc1cc(/C=C2/SC(=S)N(CC(=O)O)C2=O)ccc1OC(=O)c1cccs1	.	41	.	.	.
COC(=O)[C@]12C[C@H](CC(=O)NCCCCc3ccccc3)C(=O)N(CCC3=CCCCC3)C1=C[C@H](COCc1ccccc1)O[C@@H]2C	/	/	/	/	.
SMILES	Mtb FBA inh	GDH-TPI counter	Mtb bLac sens	MazEF act	CCHF vOTU inh
COc1ccc(C(=O)NCC2CCN(C(=O)C(=O)c3cc4ccccc4o3)CC2)cc1	/	/	/	/	.
Cc1c(CC(=O)N2CCC(O)CC2)c(=O)oc2cc3c(cc12)CCC1(CCCCC1)O3	180.8	.	/	.	.
O=c1nc(N/N=C/c2c[nH]c3ccccc23)cn[nH]1	.	.	.	.	.
O=C(N/N=C/c1ccc(O)cc1)c1ccc(NC(=O)c2ccccc2Br)cc1	.	42.5	.	.	.
C/C(=N\NC(=O)c1ccc([N+](=O)[O-])cc1)c1cc2ccccc2oc1=O	.	32	.	.	.
Cc1ccc(/C=N/NC(=O)c2ccc(NC(=O)c3ccccc3Cl)cc2)o1	.	49	.	.	.
N#Cc1ccc(CSc2nnc(-c3cnccn3)o2)cc1	.	.	.	.	.
CC(=O)c1cc(F)c(N2CCN(C(=O)C(C)(C)C)CC2)cc1C	.	.	.	.	.
CCN(CC)C(=O)CC[C@H]1CC[C@]2(CCCN(Cc3ccncc3)C2)O1	/	/	/	/	.
COc1ccc(-c2cc(-c3ccccc3)nc3ncnn23)cc1	+	.	.	.	.
CCCC[C@H]1C2CC(OC(=O)NCc3ccc(Cl)cc3)C(C2)[C@H]2CCCCN21 (some centres undefined)	/	/	/	/	.
C=CCNC(=O)c1c(N)n(-c2cccc(S(N)(=O)=O)c2)c2nc3ccccc3nc12	116	.	.	.	.
O=C(N/N=C/c1ccc(N2CCOCC2)cc1)c1ccncc1	.	.	.	.	.
O=C(O)c1ccc(/C=N/Nc2nc3ccccc3[nH]2)cc1	.	75	.	.	.
CCCCC1(C)NC(=O)c2c(C)sc(C(=O)OCC)c2N1 (centres undefined)	.	.	.	.	.
